Records with an inconclusive call do not appear. A number with no mark means an inactive call. Calls of active or inactive are those of the source. Calls follow the shape of the dose curve; as a rule, active = well fitted activation curve with a large enough effect in the signal ratio (not every such curve was filed as active); inconclusive = small, poorly fitted or top-dose-only effect, or a change in a side signal; inactive = flat fitted curve, though single readings scatter; the % refers to the signal ratio.
Assay: qHTS assay for small molecule activators of the p53 signaling pathway (AID 651743); as to activation: series mostly up to about 92 µM; % of control where 0% means no effect
Details: HCT-116 p53RE-bla, beta-lactamase FRET ratio, 16 h; activation: stronger effect = higher value
Excerpt: National Center for Advancing Translational Sciences [NCATS] NIH Chemical Genomics Center [NCGC] U.S. Environmental Protection Agency [EPA] National Institutes of Environmental Health Sciences [NIEHS] National Toxicology Program [NTP] Assay Overview: p53, a tumor suppressor protein, is activated following cellular insult, including DNA damage and other cellular stresses. The activation of p53 regulates cell fate by inducing DNA repair, cell cycle arrest, apoptosis, or cellular senescence. The activation of p53, therefore, is a good indicator of DNA damage and other cellular stresses. The CellSensor p53RE-bla HCT-116 cell line (Invitrogen) contains a stably integrated beta-lactamase reporter gene under control of the p53 response elements. The activation of the report gene under culture conditions can be detected by fluorescence intensity. This cell line can be used to screen chemicals in a 1536-well plate format and to identify agonists that activate p53 signaling pathway.
Assay Protocol Summary: The p53RE-bla cells were dispensed at 4,000 cells/5 ul/well in 1536-well black wall/clear bottom plates using a Multidrop dispenser. After the assay plates were incubated at a 37 C/5% CO2 incubator for 5 hours, 23 nL of compounds dissolved in DMSO, positive controls or DMSO only was transferred to the assay plate by a pin tool. The plates were incubated at 37 C for 16 hours. After 1 uL of LiveBLAzer B/G FRET substrate was added using a Flying Reagent Dispenser, the plates were incubated at room temperature for 2 hours, and fluorescence intensity was measured by an Envision plate reader.
Molecule `CNc1nc(=O)n(C2CCCCC2)c(=O)n1C` has an activation of 0.353%.
Molecule `CC(C)(C)c1cccc(C(C)(C)C)c1O` has an activation of -0.526%.
In the case of `Nc1cc(Cl)nc(C(=O)O)c1Cl`, the activation is reported as 1.21%.
Molecule `Cl[Si](Cl)(Cl)c1ccccc1` has an activation of -5.69%.
For `O=C(O)CCCCCCC(=O)O`, the activation was -5.91%.
For `CCCCCCCC[Si](OCC)(OCC)OCC`, the activation was 1.43%.
With `CCCCC/C=C\C/C=C\CCCCCCCC(=O)OC` the activation was -2.82%.
Work on `CCCCNS(=O)(=O)c1ccccc1` yielded an activation of 0.183%.
Molecule `CC(Cl)(Cl)C(=O)OCCOc1cc(Cl)c(Cl)cc1Cl` has an activation of -0.345%.
For `Clc1nc(Cl)c(Cl)c(Cl)c1Cl`, the activation was -0.354%.
Work on `O=C=NCCCCCCN=C=O` yielded an activation of 1.63%.
For `NC(=O)Cc1cccc2ccccc12`, the activation was 1.36%.
With `O=[N+]([O-])c1ccc(O)cc1C(F)(F)F` the Potency was 31.6 µM (active).
In the case of `NNS(=O)(=O)c1ccc(Oc2ccc(S(=O)(=O)NN)cc2)cc1`, the activation is reported as -0.745%.
Work on `C1=C/CC/C=C/CC/C=C/CC/1` yielded an activation of -6.28%.
`CCC(=O)C1C(=O)CC(C(=O)O)CC1=O` (stereo not given) gave an activation of 2.03%.
`C/C(=C\C(C)CC(C)CC(C)C)C1CC(=O)OC1=O` (stereo not given) showed an activation of -3.07%.
For `CCCCOC(=O)c1ccccc1`, the activation was -4.18%.
In the case of `CCC(C)(C)C1CCC(O)CC1` (stereo not given), the activation is reported as 1.97%.
For `Cc1ccc(C(C)(C)C)c(O)c1`, the activation was -4.17%.
Molecule `CC1(C)C(=O)N(Cl)C(=O)N1Cl` has an activation of -0.829%.
`CC(=O)Nc1ccc(N=Nc2cc(C)ccc2O)cc1` showed an activation of -6.18%.
`COc1ccc(OC)c(OC)c1` showed an activation of -1.46%.
In the case of `CCCCOCCOCCO`, the activation is reported as 0.276%.
With `CCCCCCCCCCCCCCCO` the activation was -0.317%.
For `c1cc(-c2ccncc2)ccn1`, the activation was -5.33%.
Molecule `CCCCCCCC/C=C\CCCCCCCCCCCCC` has an activation of -1.77%.
Work on `c1ccc2cc3ccccc3cc2c1` yielded an activation of 7.64%.
With `CCCOC(=O)c1ccc(C(=O)OCCC)nc1` the activation was -3.13%.
`C=C(C)C(=O)OCCC[Si](OC)(OC)OC` showed an activation of -1.41%.
`CCCCCCCCCCCCN` gave an activation of -7.19%.
With `Cc1ccc2c(c1)C(=O)OC2=O` the activation was -6.05%.
With `O=C(O)c1cc(O)c2ccccc2c1O` the activation was -4.76%.
`C[Si](C)(Cl)[Si](C)(C)Cl` gave an activation of -0.0629%.
With `C/C=C/C=C/CCCCCCCO` the activation was 7.24%.
`CSC(=O)c1cccc2nnsc12` showed an activation of 1.69%.
In the case of `C=CCCCCCCCCC=O`, the activation is reported as 3.83%.
`OCCOCCOCCOCCO` gave an activation of 0.49%.
`C=CCOc1nc(OCC=C)nc(OCC=C)n1` gave an activation of -3.44%.
In the case of `Cc1ccc(N=Nc2c(O)ccc3ccccc23)c([N+](=O)[O-])c1`, the activation is reported as -4.13%.
Potency is read from the fitted curve at half-maximal effect.
